Test results as given in PubChem BioAssay (NCATS).
Values joined by “and” are separate entries in the source; they are usually repeats but may differ in a detail not shown here. Identical values can stand only once. Records with an inconclusive call do not appear. Unmarked numbers belong to inactive results. Active and inactive are the calls of the source. Calls come from the whole dose curve; as a rule, active = well fitted curve in the direction sought with a large enough effect; inconclusive = small, poorly fitted or top-dose-only effect, or another doubt; inactive = no such curve, though single readings can be large; an effect the other way counts as inactive or inconclusive.

How the values were obtained:
[1] = test system: Tov-21-G; experiment: Primary qHTS to identify gynecologic anti-cancer compounds using libraries of approved drugs and bioactive compounds (AID 1345084); details: Gynecologic cancer cell panel viability, ATPlite luminescence, 48 h; series mostly up to 57.5 µM; note: nearly all actives have a fitted effect of over 55% in size
In short: (§1)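 Measured: luminescence after ATPlite addition (15 min, RT). Exposure: 48 h, 37 C, 5% CO2.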

[2] = test system: Tov112D; experiment: as above; details: Gynecologic cancer cell panel viability, ATPlite luminescence, 48 h; series mostly up to 57.5 µM
In short: as §1

[3] = Drug repurposing screens with cells derived from glioblastoma tumor samples (AID 1345199); details: GBM patient neurospheres viability, ATP luminescence, 48 h; note: nearly all actives have a fitted effect of over 40% in size; note: potency is the fitted concentration of half-maximal effect
In short: (§2)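 Primary testing used CD133+ neurospheres from four GBM patients, seven concentrations, 48 h exposure and ATP-based viability; confirmation added three slower-growing patient lines.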

[4] = test system: astro; experiment: as above; details: viability, ATP luminescence, 48 h; series mostly up to 45.9 µM
In short: as §2

[5] = at 45.9 µM (top of the series), tumour line B
[6] = at 45.9 µM (top of the series), tumour line D
[7] = at 46 µM (top of the series), tumour line A
[8] = at 46.1 µM (top of the series), tumour line C
[9] = at 20 µM (top of the series), tumour line C
[10] = at 21.2 µM (top of the series), tumour line B
[11] = at 21.2 µM (top of the series), tumour line D
[12] = at 21.3 µM (top of the series), tumour line A
% is set by controls: 0 for no effect and ±100 for the full control effect.

In the case of `Nc1ncnc2c1ncn2[C@@H]1O[C@H](CO)[C@@H](O)[C@H]1O`, the Potency [1] was “inactive”, the Potency [2] was “inactive” and the activity, negative = cell killing [3, 5] was 4.34%. The activity, negative = cell killing [3, 6] was 12.4%, the activity, negative = cell killing [3, 7] was -12.9% and the activity, negative = cell killing [3, 8] was -3.63%. For the same compound, the Potency [4] was “inactive”.
For `NC(=O)c1ncn([C@@H]2O[C@H](CO)[C@@H](O)[C@H]2O)c1N`, the Potency [1] was “inactive”, the Potency [2] was “inactive” and the activity, negative = cell killing [3, 5] was -9.5%. It also gave an activity, negative = cell killing [3, 6] of -4.13%, an activity, negative = cell killing [3, 7] of -19.7% and an activity, negative = cell killing [3, 8] of -3.52%. The Potency [4] was “inactive”.
With `CCCCCCCCCCCCCCCC(=O)NCCO` the Potency [1] was “inactive”, the Potency [2] was “inactive” and the activity, negative = cell killing [3, 5] was 0.41%. It also gave an activity, negative = cell killing [3, 6] of -8.68%, an activity, negative = cell killing [3, 7] of -19.5% and an activity, negative = cell killing [3, 8] of -10.8%. For the same compound, the Potency [4] was “inactive”.
With `N[C@@H](CSSC[C@H](N)C(=O)O)C(=O)O` the activity change, negative = cytotoxicity [1] was 3.42% [at 0.462 µM], the activity change, negative = cytotoxicity [2] was 1.24% [at 0.462 µM] and the activity, negative = cell killing [3, 5] was 7.37%. It also gave an activity, negative = cell killing [3, 6] of 8.78%, an activity, negative = cell killing [3, 7] of 8.9% and an activity, negative = cell killing [3, 8] of -5.12%. The Potency [4] was “inactive”.
In the case of `NC1CCN(c2cccc(Cl)n2)CC1`, the Potency [1] was “inactive”, the Potency [2] was “inactive” and the activity, negative = cell killing [3, 5] was -8.95%. The activity, negative = cell killing [3, 6] was 3.86%, the activity, negative = cell killing [3, 8] was -16% and the Potency ([3]; tumour line A) was 11.2 µM (active). The Potency [4] was “inactive”.
For `CC1(C)Oc2ccc(C#N)cc2[C@@H](N2CCCC2=O)[C@@H]1O`, the Potency [1] was “inactive”, the Potency [2] was “inactive” and the activity, negative = cell killing [3, 5] was -7.82% and 2.52%. The activity, negative = cell killing [3, 6] was -4.19% and -0.466%, the activity, negative = cell killing [3, 7] was -32.5% and -12.3% and the activity, negative = cell killing [3, 8] was -7.78% and -4.72%. For the same compound, the Potency [4] was “inactive”.
With `CC(=O)Nc1ccc(/C=N/NC(N)=S)cc1` the Potency [1] was “inactive”, the Potency [2] was “inactive” and the activity, negative = cell killing [3, 5] was -6.76% and -4.79%. The activity, negative = cell killing [3, 6] was -13.7% and -15.9%, the activity, negative = cell killing [3, 7] was -28.2% and the activity, negative = cell killing [3, 8] was -27.6% and -20.2%. For the same compound, the Potency [4] was “inactive”.
With `O=C1N=C(O)CN1/N=C/c1ccc(-c2ccc([N+](=O)[O-])cc2)o1` the Potency [1] was “inactive”, the Potency [2] was “inactive” and the activity, negative = cell killing [3, 5] was -7.61%. For the same compound, the activity, negative = cell killing [3, 6] was 2.91%, the activity, negative = cell killing [3, 7] was -22.1% and the activity, negative = cell killing [3, 8] was -1.99%. For the same compound, the Potency [4] was “inactive”.
In the case of `C#CCN(C)Cc1ccccc1`, the Potency [1] was “inactive”, the Potency [2] was “inactive” and the activity, negative = cell killing [3, 9] was -8.08%. For the same compound, the activity, negative = cell killing [3, 10] was -12.4%, the activity, negative = cell killing [3, 11] was -7.66% and the activity, negative = cell killing [3, 12] was -32.1%. For the same compound, the Potency [4] was “inactive”.
With `Cn1cc[nH]c1=S` the Potency [1] was “inactive”, the Potency [2] was “inactive” and the activity, negative = cell killing [3, 9] was 3.07%. It also gave an activity, negative = cell killing [3, 10] of -12.9%, an activity, negative = cell killing [3, 11] of -12.3% and an activity, negative = cell killing [3, 12] of -28.7%. The Potency [4] was “inactive”.
With `CC(=O)CCC(=O)O` the Potency [1] was “inactive”, the Potency [2] was “inactive” and the activity, negative = cell killing [3, 5] was -11.2%. It also gave an activity, negative = cell killing [3, 6] of -13.2%, an activity, negative = cell killing [3, 7] of -21% and an activity, negative = cell killing [3, 8] of -0.404%. For the same compound, the Potency [4] was “inactive”.
In the case of `NC(=O)NC(=O)Cc1ccccc1`, the Potency [1] was “inactive”, the Potency [2] was “inactive” and the activity, negative = cell killing [3, 5] was 5.96%. The activity, negative = cell killing [3, 6] was 3.38%, the activity, negative = cell killing [3, 7] was -32.3% and the activity, negative = cell killing [3, 8] was -5.24%. For the same compound, the Potency [4] was “inactive”.
With `O=C(O)CN1C(=O)c2cccc3cccc(c23)C1=O` the Potency [1] was “inactive”, the Potency [2] was “inactive” and the activity, negative = cell killing [3, 5] was -8.91%. It also gave an activity, negative = cell killing [3, 6] of -13.3%, an activity, negative = cell killing [3, 7] of -27.1% and an activity, negative = cell killing [3, 8] of -19.2%. The Potency [4] was “inactive”.
With `CC1=C(CC(=O)O)c2cc(F)ccc2/C1=C\c1ccc(S(C)(=O)=O)cc1` the Potency [1] was “inactive”, the Potency [2] was “inactive” and the activity, negative = cell killing [3, 5] was -11.4%. For the same compound, the activity, negative = cell killing [3, 6] was -18.4%, the activity, negative = cell killing [3, 7] was -33% and the activity, negative = cell killing [3, 8] was 4.54%. For the same compound, the Potency [4] was “inactive”.
For `CC1(C)OC(=O)NC1=O`, the Potency [1] was “inactive”, the Potency [2] was “inactive” and the activity, negative = cell killing [3, 5] was -11.2%. The activity, negative = cell killing [3, 6] was -10.8%, the activity, negative = cell killing [3, 7] was -19.4% and the activity, negative = cell killing [3, 8] was 10.3%. The Potency [4] was “inactive”.
For `COc1ccc(S(=O)(=O)Nc2nnc(CC(C)C)s2)cc1`, the Potency [1] was “inactive”, the Potency [2] was “inactive” and the activity, negative = cell killing [3, 5] was -4.51% and -11.1%. For the same compound, the activity, negative = cell killing [3, 6] was -10.6% and 2.66%, the activity, negative = cell killing [3, 7] was -18% and the activity, negative = cell killing [3, 8] was -23.9%. For the same compound, the Potency [4] was “inactive”.
In the case of `Nc1cc(=O)[nH]c(N)n1`, the Potency [1] was “inactive”, the Potency [2] was “inactive” and the activity, negative = cell killing [3, 5] was 1%. It also gave an activity, negative = cell killing [3, 6] of -2.29%, an activity, negative = cell killing [3, 7] of -24.4% and an activity, negative = cell killing [3, 8] of 6.18%. For the same compound, the Potency [4] was “inactive”.
